According to PubChem BioAssay AID1159580 (chemical genetic matrix, 2015):
Values joined by “and” are separate entries in the source; they are usually repeats but may differ in a detail not shown here. Identical values can stand only once. The whole screen tested about 5,500 compounds, of which about 2,000 (36%) were called active. Another 18% or so got no clear call; they are omitted. Cut-off read from the data, not from the text of the source: active = normalized growth mostly below about 0.91 (no sharp cut-off); inconclusive = no clear call, values can overlap the other calls; inactive = mostly above about 0.92. The list shows a part of the results.

Experiment: chemical genetic growth profiling, strain panel (AID 1159580);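 note: tested at 20 µM; growth read once vehicle control cultures reached saturation at 30 °C; 1 = growth at the plate median or of vehicle wells; lower values mean less growth of the strain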
Details: S. cerevisiae deletion strains, growth OD

Measured: normalized growth

CCCCc1nc(Cl)c(CO)n1Cc1ccc(-c2ccccc2-c2nn[nH]n2)cc1
inactive: locus YAL013W, strain DEP1, stronger effect = lower value 1.01 | locus YAL021C, strain ccr4, stronger effect = lower value 0.992 | locus YAL026C, strain drs2, stronger effect = lower value 0.99 | locus YAL030W, strain snc1, stronger effect = lower value 0.974 | locus YBL061C, strain skt5, stronger effect = lower value 0.99 | locus YBR009C, strain hhf1, stronger effect = lower value 0.993 | locus YBR021W, strain FUR4, stronger effect = lower value 1.01 | locus YBR023C, strain chs3, stronger effect = lower value 0.981 | locus YBR171W, strain sec66, stronger effect = lower value 0.994 | locus YBR229C, strain ROT2, stronger effect = lower value 1.01 | locus YBR231C, strain swc5, stronger effect = lower value 0.968 | locus YBR279W, strain paf1, stronger effect = lower value 0.986 | locus YCL011C, strain gbp2, stronger effect = lower value 0.984 | locus YCL016C, strain dcc1, stronger effect = lower value 0.983 | locus YCL029C, strain bik1, stronger effect = lower value 1.01 | locus YCL061C, strain MRC1, stronger effect = lower value 0.989 | locus YCL069W, strain vba3, stronger effect = lower value 0.985 | locus YCR088W, strain abp1, stronger effect = lower value 0.976 | locus YDL005C, strain med2, stronger effect = lower value 0.977 | locus YDL035C, strain GPR1, stronger effect = lower value 1.02 | locus YDL040C, strain nat1, stronger effect = lower value 0.971 | locus YDL074C, strain BRE1, stronger effect = lower value 1.03 | locus YDL101C, strain DUN1, stronger effect = lower value 1.01 | locus YDL134C, strain PPH21, stronger effect = lower value 1.01 | locus YDL185W, strain tfp1, stronger effect = lower value 1 | locus YDL192W, strain arf1, stronger effect = lower value 1 | locus YDR001C, strain nth1, stronger effect = lower value 0.992 | locus YDR069C, strain doa4, stronger effect = lower value 0.975 | locus YDR101C, strain arx1, stronger effect = lower value 0.996 | locus YDR137W, strain rgp1, stronger effect = lower value 0.986 | locus YDR150W, strain NUM1, stronger effect = lower value 1.01 | locus YDR159W, strain sac3, stronger effect = lower value 0.943 | locus YDR162C, strain NBP2, stronger effect = lower value 1.01 | locus YDR195W, strain ref2 0.93 | locus YDR297W, strain sur2, stronger effect = lower value 0.993 | locus YDR318W, strain mcm21, stronger effect = lower value 1.01 | locus YDR334W, strain swr1, stronger effect = lower value 0.966 | locus YDR335W, strain msn5, stronger effect = lower value 0.992 | locus YDR388W, stronger effect = lower value 1 | locus YDR392W, strain spt3, stronger effect = lower value 1 | locus YDR502C, strain sam2, stronger effect = lower value 0.997 | locus YEL003W, strain gim4, stronger effect = lower value 1.01 | locus YEL037C, strain rad23, stronger effect = lower value 0.985 | locus YEL061C, strain CIN8 (second series), stronger effect = lower value 0.982 | locus YEL061C, strain CIN8, stronger effect = lower value 1.01 | locus YER015W, strain faa2, stronger effect = lower value 0.996 | locus YER016W, strain bim1, stronger effect = lower value 0.976 | locus YER110C, stronger effect = lower value 1 | locus YER111C, strain swi4, stronger effect = lower value 0.967 | locus YER155C, strain BEM2 (second series), stronger effect = lower value 0.968 | locus YER155C, strain BEM2, stronger effect = lower value 0.973 | locus YER167W, strain BCK2, stronger effect = lower value 1.01 | locus YFR010W, strain ubp6, stronger effect = lower value 0.985 | locus YGL078C, strain dbp3, stronger effect = lower value 0.995 | locus YGL086W, strain mad1, stronger effect = lower value 0.993 | locus YGL167C, strain pmr1, stronger effect = lower value 0.978 | locus YGL173C, strain kem1, stronger effect = lower value 0.986 | locus YGL227W, strain vid30, stronger effect = lower value 0.982 | locus YGL240W, strain doc1, stronger effect = lower value 0.981 | locus YGL248W, strain PDE1, stronger effect = lower value 1.01 | locus YGL253W, strain hxk2, stronger effect = lower value 0.985 | locus YGR078C, strain PAC10, stronger effect = lower value 1.02 | locus YGR135W, strain pre9, stronger effect = lower value 0.998 | locus YGR229C, strain SMI1, stronger effect = lower value 1.01 | locus YGR252W, strain gcn5, stronger effect = lower value 1 | locus YHR013C, strain ard1, stronger effect = lower value 1.01 | locus YHR027C, strain rpn1, stronger effect = lower value 1 | locus YHR030C, strain SLT2, stronger effect = lower value 1.01 and 0.941 | locus YHR079C, strain IRE1 (second series), stronger effect = lower value 0.995 | locus YHR079C, strain IRE1, stronger effect = lower value 0.969 | locus YHR094C, strain hxt1, stronger effect = lower value 0.992 | locus YHR129C, strain ARP1, stronger effect = lower value 1.01 | locus YHR142W, strain chs7, stronger effect = lower value 0.986 | locus YHR200W, strain rpn10, stronger effect = lower value 0.999 | locus YIL066C, strain RNR3, stronger effect = lower value 1.01 | locus YIL073C, strain SPO22, stronger effect = lower value 1.08 | locus YIL125W, strain kgd1, stronger effect = lower value 0.994 | locus YIR030C, strain dcg1, stronger effect = lower value 0.995 | locus YJL092W, strain hpr5, stronger effect = lower value 1 | locus YJL095W, strain BCK1 (second series), stronger effect = lower value 0.985 | locus YJL095W, strain BCK1, stronger effect = lower value 1.02 and 0.998 | locus YJL115W, strain asf1, stronger effect = lower value 0.994 | locus YJL129C, strain trk1, stronger effect = lower value 0.963 | locus YJL134W, strain LCB3, stronger effect = lower value 1 | locus YJL154C, strain vps35, stronger effect = lower value 0.969 | locus YJL164C, strain tpk1, stronger effect = lower value 1 | locus YJL166W, strain qcr8, stronger effect = lower value 0.98 | locus YJL168C, strain set2, stronger effect = lower value 0.996 | locus YJL187C, strain SWE1 (second series), stronger effect = lower value 1.01 | locus YJL187C, strain SWE1, stronger effect = lower value 0.981 | locus YJR043C, strain POL32, stronger effect = lower value 1.02 | locus YJR066W, strain TOR1, stronger effect = lower value 0.987
